Experimental data reported in PubChem BioAssay (NCATS).
Results filed as inconclusive are left out. Calls of active or inactive are those of the source. Calls come from the whole dose curve; as a rule, active = well fitted cell-killing curve with a large enough effect; inconclusive = small, poorly fitted or top-dose-only effect, or effect the other way; inactive = flat fitted curve, though single readings scatter.

Experiments:
Assay in all cases: Primary qHTS to identify gynecologic anti-cancer compounds using libraries of approved drugs and bioactive compounds (AID 1345084); note: nearly all actives have a fitted effect of over 55% in size
C33A = conditions: Gynecologic cancer cell panel viability, ATPlite luminescence, 48 h; series mostly up to 57.5 µM
How it was run: (§1)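 Five-concentration response, 48 h; readout is ATP-driven luciferase luminescence.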

CAOV3 = conditions: Gynecologic cancer cell panel viability, ATPlite luminescence, 48 h; series mostly up to 57.5 µM
How it was run: as §1

CASKI = conditions: Gynecologic cancer cell panel viability, ATPlite luminescence, 48 h; series mostly up to 57.5 µM
How it was run: as §1

Es-2 = conditions: Gynecologic cancer cell panel viability, ATPlite luminescence, 48 h; series mostly up to 57.5 µM
How it was run: as §1

HeLa = conditions: Gynecologic cancer cell panel viability, ATPlite luminescence, 48 h; series mostly up to 57.5 µM
How it was run: as §1

Hek293T = conditions: Gynecologic cancer cell panel viability, ATPlite luminescence, 48 h, control line for the selectivity index; series mostly up to 57.5 µM
How it was run: as §1

JEG-3 = conditions: Gynecologic cancer cell panel viability, ATPlite luminescence, 48 h; series mostly up to 57.5 µM
How it was run: as §1

PA-1 = conditions: Gynecologic cancer cell panel viability, ATPlite luminescence, 48 h; series mostly up to 57.5 µM
How it was run: as §1

Tov112D = conditions: Gynecologic cancer cell panel viability, ATPlite luminescence, 48 h; series mostly up to 57.5 µM
How it was run: as §1

Tov-21-G = conditions: Gynecologic cancer cell panel viability, ATPlite luminescence, 48 h; series mostly up to 57.5 µM
How it was run: as §1

SKOV3 = conditions: Gynecologic cancer cell panel viability, ATPlite luminescence, 48 h; series mostly up to 57.5 µM
How it was run: as §1

OV90 = conditions: Gynecologic cancer cell panel viability, ATPlite luminescence, 48 h; series mostly up to 57.5 µM
How it was run: as §1
% is set by controls: 0 for no effect and ±100 for the full control effect.

C=C1C(=O)OC2/C=C(\C)CC3C=C(CC/C=C(\C)CCC12)C(=O)O3 (stereo not drawn)
inactive: Potency (C33A) | Potency (CAOV3) | Potency (CASKI) | Potency (Es-2) | Potency (HeLa) | Potency (Hek293T) | Potency (JEG-3) | Potency (PA-1) | Potency (Tov112D)

CCC(=C(c1ccc(OCCN2CCCC2)cc1)c1ccc(OCCN2CCCC2)cc1)c1ccccc1
inactive: Potency (C33A) | Potency (CAOV3) | Potency (CASKI) | Potency (Es-2) | Potency (HeLa) | Potency (Hek293T) | Potency (JEG-3) | Potency (Tov-21-G) | Potency (Tov112D)

COc1ccc(CNCc2cccc3ccccc23)cc1
inactive: Potency (C33A) | Potency (CAOV3) | Potency (CASKI) | Potency (Es-2) | Potency (HeLa) | Potency (Hek293T) | Potency (JEG-3) | Potency (PA-1) | Potency (SKOV3) | Potency (Tov-21-G) | Potency (Tov112D)

Cc1csc(N(C(=O)CSc2ccc(-c3ccccc3)nn2)C2CC2)n1
inactive: Potency (C33A) | Potency (CAOV3) | Potency (CASKI) | Potency (Es-2) | Potency (HeLa) | Potency (Hek293T) | Potency (JEG-3) | Potency (PA-1) | Potency (Tov-21-G) | Potency (Tov112D)

C#CCOc1ccc2c(c1)c(-c1ccc(C(C)C)cc1)nc(=O)n2C(C)C
inactive: Potency (C33A) | Potency (CAOV3) | Potency (CASKI) | Potency (Es-2) | Potency (HeLa) | Potency (Hek293T) | Potency (JEG-3) | Potency (PA-1) | Potency (SKOV3) | Potency (Tov-21-G) | Potency (Tov112D)

NC(=O)C1=CC2C3C=CC2C(OC3=O)O1 (stereo not drawn)
inactive: Potency (C33A) | Potency (CAOV3) | Potency (CASKI) | Potency (Es-2) | Potency (HeLa) | Potency (Hek293T) | Potency (OV90) | Potency (PA-1) | Potency (SKOV3) | Potency (Tov-21-G) | Potency (Tov112D)

CCC(C)CNCC(=O)N1CCc2sccc2C1COc1cccc(C)c1 (stereo not drawn)
inactive: Potency (C33A) | Potency (CAOV3) | Potency (CASKI) | Potency (Es-2) | Potency (HeLa) | Potency (Hek293T) | Potency (JEG-3) | Potency (PA-1) | Potency (SKOV3) | Potency (Tov-21-G) | Potency (Tov112D)

Cc1cccc(-c2[nH]ncc2-c2ccnc3ccccc23)n1
inactive: Potency (C33A) | Potency (CAOV3) | Potency (CASKI) | Potency (Es-2) | Potency (HeLa) | Potency (Hek293T) | Potency (JEG-3) | Potency (PA-1) | Potency (SKOV3) | Potency (Tov-21-G) | Potency (Tov112D)

O=C(NC[C@H](O)CN1CCc2ccccc2C1)c1ccnc(NC2CCC2)c1
inactive: Potency (C33A) | Potency (CAOV3) | Potency (CASKI) | Potency (Es-2) | Potency (HeLa) | Potency (Hek293T) | Potency (JEG-3) | Potency (PA-1) | Potency (SKOV3) | Potency (Tov-21-G) | Potency (Tov112D)

COc1ccc2c(NC(=O)Nc3cccc(C(F)(F)F)n3)ccnc2c1
inactive: Potency (C33A) | Potency (CAOV3) | Potency (CASKI) | Potency (Es-2) | Potency (HeLa) | Potency (Hek293T) | Potency (OV90) | Potency (SKOV3) | Potency (Tov-21-G) | Potency (Tov112D)

CC(=O)OC1CCC2(C)C(CCC3(C)C2CC=C2C4C(C)C(C)CCC4(C)CCC23C)C1(C)C(=O)O (stereo not drawn)
inactive: Potency (C33A) | Potency (CAOV3) | Potency (CASKI) | Potency (Es-2) | Potency (HeLa) | Potency (Hek293T) | Potency (OV90) | Potency (PA-1) | Potency (Tov-21-G) | Potency (Tov112D)

CCC/C=C/C(=O)O[C@H]1CC(C)(C)CC2[C@@]13[C@H](O)C[C@]1(C)[C@@]2(CCC2[C@@]4(C)CC[C@H](O[C@@H]5O[C@H](C(=O)O)[C@@H](O)[C@H](O[C@@H]6O[C@H](CO)[C@H](O)[C@H](O)[C@H]6O[C@@H]6O[C@@H](C)[C@H](O)[C@@H](O)[C@H]6O[C@@H]6OC[C@](O)(CO)[C@H]6O)[C@H]5O[C@@H]5O[C@H](CO)[C@H](O)[C@H](O)[C@H]5O)C(C)(C)C4CC[C@]21C)O[C@H]3O (stereo partly drawn)
inactive: activity change, negative = cytotoxicity (C33A) 1.29% [at 6.55 µM] | activity change, negative = cytotoxicity (CAOV3) -15.9% [at 6.55 µM] | activity change, negative = cytotoxicity (CASKI) -0.213% [at 6.55 µM] | activity change, negative = cytotoxicity (Es-2) 3.48% [at 6.55 µM] | activity change, negative = cytotoxicity (HeLa) 4.5% [at 6.55 µM] | activity change, negative = cytotoxicity (Hek293T) -25.4% [at 6.55 µM] | activity change, negative = cytotoxicity (JEG-3) 15.7% [at 6.55 µM] | activity change, negative = cytotoxicity (PA-1) -0.263% [at 6.55 µM] | activity change, negative = cytotoxicity (SKOV3) -3.55% [at 6.55 µM] | activity change, negative = cytotoxicity (Tov-21-G) -24.3% [at 6.55 µM] | activity change, negative = cytotoxicity (Tov112D) 7.77% [at 6.55 µM]

O=C(NCCN1CCC(n2c(=O)[nH]c3ccccc32)CC1)c1ccc2ccccc2c1
inactive: Potency (C33A) | Potency (CAOV3) | Potency (CASKI) | Potency (Es-2) | Potency (HeLa) | Potency (Hek293T) | Potency (JEG-3) | Potency (PA-1) | Potency (SKOV3) | Potency (Tov-21-G) | Potency (Tov112D)

Cc1ccc(S(=O)(=O)N2CCC[C@H]2c2ccc(F)cc2)cc1
inactive: Potency (C33A) | Potency (CAOV3) | Potency (CASKI) | Potency (Es-2) | Potency (HeLa) | Potency (Hek293T) | Potency (JEG-3) | Potency (PA-1) | Potency (SKOV3) | Potency (Tov-21-G) | Potency (Tov112D)

Fc1ccc(-c2nc(-c3ccccc3F)[nH]c2-c2ccncc2)cc1
inactive: Potency (C33A) | Potency (CAOV3) | Potency (CASKI) | Potency (Es-2) | Potency (HeLa) | Potency (Hek293T) | Potency (JEG-3) | Potency (PA-1) | Potency (SKOV3) | Potency (Tov-21-G) | Potency (Tov112D)
